PubChem BioAssay
The source made the active and inactive calls. No rule for the calls is given here.

biological target: Pantothenate synthetase (Mycobacterium tuberculosis (strain ATCC 25618 / H37Rv)) (UniProt P9WIL5); test: Recombinant Mtb pantothenate synthetase (PanC) inhibitors, coupled enzyme, confirmatory (AID 375); conditions: coupled enzyme assay; at 10 µM, hits give high values;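 also: 0% = full reaction with vehicle and 100% = no enzyme background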
Sequence (P9WIL5 whole entry, looked up): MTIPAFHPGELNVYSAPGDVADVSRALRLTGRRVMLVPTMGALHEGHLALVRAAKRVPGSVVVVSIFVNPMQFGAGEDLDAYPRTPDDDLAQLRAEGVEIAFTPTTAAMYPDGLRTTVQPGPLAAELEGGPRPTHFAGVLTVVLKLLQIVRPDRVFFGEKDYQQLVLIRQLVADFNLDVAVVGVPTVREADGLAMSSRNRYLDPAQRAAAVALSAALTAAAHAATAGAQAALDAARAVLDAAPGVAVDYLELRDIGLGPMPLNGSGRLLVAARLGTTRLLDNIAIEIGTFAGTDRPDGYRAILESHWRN

SMILES | inhibition
COc1ccc(C2CC(=O)c3c(C)nc(N4CCN(c5ccccc5)CC4)nc3C2)cc1 (stereo not given) | 0% (inactive)
O=C(C1CC1)N(Cc1ccco1)c1nc(-c2ccccc2)cs1 | 1% (inactive)
NC(=O)C1(N2CCCCC2)CCN(C(=O)Nc2ccccc2C(F)(F)F)CC1 | 1% (inactive)
Cc1cc(NS(=O)(=O)c2ccccc2)no1 | 1% (inactive)
O=C(Cc1ccccc1)N1CCCC(c2nc(-c3cccs3)no2)C1 (stereo not given) | 0% (inactive)
CSc1ccccc1NC(=O)CN(Cc1ccccc1)S(C)(=O)=O | 0% (inactive)
CCOC(=O)N1CCC2(CC1)CC(=O)c1c(ccc3oc(C(=O)O)c(C)c13)O2 | 0% (inactive)
O=C(NCc1cccs1)c1cc2c(s1)-c1ccccc1OC2 | 0% (inactive)
CCn1c(CC(=O)Nc2cccc(OC)c2)nnc1SCC(=O)Nc1nccs1 | 0% (inactive)
Cc1ccc(SC(C)c2nc(-c3ccccc3)no2)cc1 (stereo not given) | 0% (inactive)
Cn1c(CN2CCCCC2)nc2cc(NC(=O)c3ccccc3)ccc21 | 0% (inactive)
CCCC1CC(C)(C(=O)Cn2[nH]c(=O)ccc2=O)OC1=O (stereo not given) | 10% (inactive)
CCCSc1nc2c(c(=O)[nH]c(=O)n2C)n1CCc1ccccc1 | 5% (inactive)
COc1ccc(-n2c(N)c(C(=O)NCc3ccco3)c3nc4ccccc4nc32)c(OC)c1 | 4% (inactive)
Cc1cc(Nc2ccccc2)n(CCC#N)n1 | 14% (inactive)
Cc1ccc(CNC(=O)C2CCN(S(=O)(=O)c3c(C)noc3C)CC2)cc1 | 3% (inactive)
Cc1onc(-c2c(Cl)cccc2Cl)c1C(=O)N1CCc2ccccc21 | 0% (inactive)
CC1CCc2nc(NC(=O)CN3CCN(Cc4ccc5c(c4)OCO5)CC3)sc2C1 (stereo not given) | 0% (inactive)
COc1ccc(OC)c(NC(=O)CS(=O)(=O)Cc2nc(-c3ccccc3C)oc2C)c1 | 0% (inactive)
O=S1(=O)C=C(Sc2nc3ccccc3s2)c2ccccc21 | 0% (inactive)

SMILES | inhibition
CCNCCNC(=O)c1c(O)c2ccccc2n(CC)c1=O | 0% (inactive)
O=C(Nc1nonc1NC(=O)C1CCCCC1)C1CCCCC1 | 0% (inactive)
CC1=C(C(=O)Nc2ccccc2C)C(c2ccc(C)o2)N2C(=O)CSC2=N1 (stereo not given) | 0% (inactive)
CCOCCCNC(=O)CS(=O)(=O)Cc1nc(-c2cccc(OC)c2)oc1C | 0% (inactive)
CC(=O)OC1CSc2nc3ccccc3n2C1 (stereo not given) | 0% (inactive)
Cn1c(SCC(=O)c2ccc(-c3ccccc3)cc2)nnc1-c1ccco1 | 2% (inactive)
COCc1[nH]nc2c1C(C1C=CCCC1)C(C#N)=C(N)O2 (stereo not given) | 0% (inactive)
O=C(CC1Oc2ccccc2NC1=O)NCCCN1CCOCC1 (stereo not given) | 0% (inactive)
O=C(CSc1nnnn1-c1ccccc1)Nc1ccc(Cl)cc1 | 0% (inactive)
COc1ccc(OC)c(S(=O)(=O)N2CCN(c3c(C)cccc3C)CC2)c1 | 1% (inactive)
CCOCCCNC(=O)C1CCCN(S(=O)(=O)CC)C1 (stereo not given) | 0% (inactive)
O=C(CCS(=O)(=O)c1cc(Br)cc2c1N(C(=O)C1CC1)CC2)NCC1CCCO1 (stereo not given) | 0% (inactive)
CCOc1cc(S(=O)(=O)Nc2ccccn2)ccc1F | 0% (inactive)
COc1ccccc1N(CC(=O)NCc1ccccc1)S(C)(=O)=O | 0% (inactive)
CNC(=O)CN(c1cc(C)ccc1OC)S(=O)(=O)c1ccc(C)cc1 | 3% (inactive)
O=C(NC1=NCCS1)c1nc(-c2ccccc2)n(-c2ccccc2)n1 | 3% (inactive)
O=c1[nH]c(NCc2ccccc2)nc2c1CCCC2 | 0% (inactive)
Cn1c(=O)c2c(nc(NCc3ccccc3)n2CCCc2ccccc2)n(C)c1=O | 0% (inactive)
Cc1[nH]c(=O)[nH]c(=O)c1S(=O)(=O)N(C)Cc1ccccc1 | 0% (inactive)
Cc1ccc(S(=O)(=O)N2CCC(C(=O)N3CCC[C@H]3C(=O)NCc3ccccc3)CC2)cc1 | 0% (inactive)
